The values below come from PubChem BioAssay.

The source made the active and inactive calls.

The test is described as follows: splicing luciferase reporter signal modulators, primary screen, spliceosome inhibition project, cell-based, HEK293, splice +/- reporter (AID 1101).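 Note: HEK293 cells carrying a splicing-competent luciferase reporter gene; test concentration not given here.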 As to conditions: luminescence, 24 h, higher = more signal, called active from +8 up or from −8 down. For orientation: Reporter assays use an easily measured gene product as a stand-in for the process of interest.
`COc1cc2c(cc1O)C(C)N(Cc1ccc([N+](=O)[O-])o1)CC2` (stereo not given): the z-score is 0.286 (inactive).

`COCCOC(=O)N1C(=O)[C@@]2(c3cc(C#Cc4ccc(OC)cc4)ccc31)[C@H](c1ccc(O)cc1)N1[C@H](c3ccccc3)[C@H](c3ccccc3)OC(=O)[C@H]1[C@@H]2C(=O)N1CCCCCCC1`: the z-score is 1.5 (inactive).

Turning to `COc1ccc([Si](C)(C)[C@@H]2[C@@H](CC(=O)N(CCO)Cc3ccccc3)O[C@]3(C(=O)N(Cc4cccc(N5C(=O)c6cccc7cccc5c67)c4)c4ccccc43)[C@H]2C)cc1`, the z-score is -1.11 (inactive).

For the molecule `Cc1ccc(S[C@]2(C(=O)O)CC(=O)N(Cc3ccccc3Cl)[C@@H]2c2ccc(CO)cc2I)cc1`, the z-score was -0.565 (inactive).

`COC(=O)C1=CC(CCCO)=CC(C2CC2)N(C)C=C1C(=O)OC` (stereo not given): the z-score is -0.519 (inactive).

Regarding `COCCOC(=O)N1C(=O)[C@@]2(c3cc(C#CCC(C(=O)OC)C(=O)OC)ccc31)[C@H](C(=O)N1CCc3cc(OC)c(OC)cc3C1)[C@H]1C(=O)O[C@H](c3ccccc3)[C@H](c3ccccc3)N1[C@@H]2c1ccc(OCCO)cc1`, the z-score was 0.382 (inactive).

With `COc1ccc([Si](C)(C)[C@H]2[C@H](CCO)O[C@@]3(C(=O)N(Cc4cccc(N5C(=O)COc6ccccc65)c4)c4ccccc43)[C@@H]2C)cc1`, the z-score is -2.17 (inactive).

On to `CN(C)CCCNC(=O)[C@@]1(C)c2ccccc2C(=O)N(Cc2ccccc2)[C@H]1c1ccc(CO)cc1`, for which the z-score was 0.711 (inactive).

With `COC(=O)c1c2oc(c1C(=O)OC)C(=O)N(Cc1ccccc1)Cc1cn(nn1)C[C@H](Cc1ccccc1)NC(=O)N[C@H](CO)CC2`, the z-score is -2.12 (inactive).

On to `[N-]=[N+]=NCc1ccccc1[C@H]1OC(c2ccc(OCCCO)cc2)=N[C@@]1(CCS(=O)(=O)c1ccccc1)C(=O)N1CCCCC1`, for which the z-score is -0.33 (inactive).

With `O=C(CS)NCCCCCNC(=O)[C@@H]1C[C@@H]2C(=O)N3CCC[C@H]3C(=O)N2[C@@H]1c1cccc(OCCO)c1`, the z-score was 0.501 (inactive).

With `COCCOC(=O)N1C(=O)[C@@]2(c3cc(C#CCCO)ccc31)[C@H](C(=O)Nc1nc3ccccc3s1)[C@H]1C(=O)O[C@H](c3ccccc3)[C@H](c3ccccc3)N1[C@@H]2c1ccccc1OCCO`, the z-score is 0.0499 (inactive).

Consider `C[C@@H]1NC(=O)[C@@]23C(=O)N[C@@H](Cc4ccccc4)C2[C@H](C)[C@@]2(C)O[C@H]2C3/C=C/C/C=C\CNC(=O)[C@@H]2CCCN2C1=O` (stereo not given in full), for which the z-score was -0.0139 (inactive).

As for `CCC[C@@H]1C[C@@]1(CCC)[C@@H](NC(=O)OCc1ccccc1)c1ccc(-c2ccccc2)cc1`, the z-score is -3.43 (inactive).

For the molecule `CC[C@H]1C2=C3C(CC[C@H]4C(OCc5ccc(F)cc5C(F)(F)F)OC[C@](C)([C@@H]34)N(C(=O)OC(C)(C)C)C2)C(COC)C1COC` (stereo not given in full), the z-score was 0.477 (inactive).

Regarding `CC(C)(C)OC(=O)CC[C@@]1(C(=O)NCc2ccccc2)N=C(c2ccc(OCCCO)cc2)O[C@@H]1c1ccccc1N=[N+]=[N-]`, the z-score was -1.18 (inactive).

Take `CCC(CC)C(O)C1C=CC2C(=O)N(c3ccccc3)C(=O)C2N1Nc1ccc(C(C)C)cc1` (stereo not given): the z-score is -0.0169 (inactive).

Take `C[C@H]1NC(=O)[C@@]23C(=O)N[C@@H](Cc4ccccc4)C2[C@H](C)[C@@]2(C)O[C@H]2C3/C=C/C/C=C\CNC(=O)[C@H](Cc2ccccc2)NC1=O` (stereo not given in full): the z-score is 0.106 (inactive).

`COCCOC(=O)N1C(=O)[C@@]2(c3cc(C#CC4=CCCCC4)ccc31)[C@H](C(N)=O)[C@H]1C(=O)O[C@H](c3ccccc3)[C@H](c3ccccc3)N1[C@@H]2c1ccccc1OCCO`: the z-score was -1.88 (inactive).

For the molecule `CCOC(=O)C[C@H]1[C@H](OC(=O)c2cc3ccccc3oc2=O)[C@@H](NC(=O)c2ccc(-c3ccccc3)cc2)c2cc(OCCCO)ccc2N1C(=O)c1ccc2ccccc2n1`, the z-score was -0.338 (inactive).

Turning to `COC(=O)[C@@]1(Cc2ccc(F)cc2)[C@H]2c3cc(C(=O)N(C)C)n(Cc4cc(F)cc5c4OCOC5)c3C[C@H]2CN1C(=O)c1ccccc1`, the z-score was -1.26 (inactive).

For the molecule `COC(=O)[C@@]1(Cc2ccccc2)[C@@H]2C(=CC(=O)[C@H]2CC(=O)C(=O)N(C)C)CN1C(=O)c1ccccc1`, the z-score is 2.93 (inactive).

Take `CN1C(=O)C2C=CC(C(O)c3ccc(F)cc3)N(Nc3ccccc3)C2C1=O` (stereo not given): the z-score was 0.909 (inactive).

Regarding `CCCC[C@@H]1C[C@H]1[C@@H](NC(=O)c1ccccc1)c1ccc(C(F)(F)F)cc1`, the z-score is -0.188 (inactive).

As for `COc1ccc([Si](C)(C)[C@H]2[C@H](CCn3cc([C@H](O)c4ccccc4)nn3)O[C@@]3(C(=O)N(Cc4ccc(N5C(=O)c6cccc7cccc5c67)cc4)c4ccccc43)[C@@H]2C)cc1`, the z-score was -0.64 (inactive).

Take `C[N+](C)(C)CCCC[C@@H]1NC(=O)[C@H]2C[C@@H](C(=O)NCCCCCCN)[C@@H](c3ccc(O)cc3)N2C1=O`: the z-score is 0.587 (inactive).

Turning to `O[C@@H](Cc1ccccc1)[C@@H](/C=C/C1CC1)N(CC#Cc1ccccc1)Cc1cccc(Cl)c1`, the z-score is -1.61 (inactive).

Regarding `CCOC(=O)C[C@H]1[C@H](OC(=O)c2ccccc2-c2ccccc2)[C@@H](NC(=O)c2ccc(-c3ccccc3)cc2)c2cc(OCCCO)ccc2N1C(=O)c1ccc2ccccc2n1`, the z-score was 0.224 (inactive).

Take `CN(C)c1ccc(C(O)C2C=CC3C(=O)N(c4ccccc4)C(=O)C3N2Nc2ccc([N+](=O)[O-])cc2)cc1` (stereo not given): the z-score is -0.0025 (inactive).

Consider `COC(=O)[C@@]1(Cc2ccc(OC)cc2)[C@H]2c3cc(C(=O)N4CCCC4)n(Cc4c(-c5ccccc5)noc4C)c3C[C@H]2CN1C(=O)c1ccccc1`, for which the z-score was -3.14 (inactive).

On to `COc1ccc(-c2nc(-c3ccccc3)c3c(c2C)CO[Si]3(C(C)C)C(C)C)cn1`, for which the z-score was 0.0313 (inactive).

Take `O=C1O[C@@H](c2ccccc2)[C@@H](c2ccccc2)N2[C@@H](c3ccc(O)cc3)[C@]3(C(=O)Nc4ccc(C#CC5=CCCCC5)cc43)[C@@H](C(=O)NC[C@H](O)c3ccccc3)[C@H]12`: the z-score was -1.41 (inactive).

As to `CO[C@H]1O[C@H](CO)[C@@H](OC(=O)Nc2ccccc2-c2ccccc2)[C@H](OC(=O)Nc2ccc3c(c2)OCO3)[C@H]1OC(=O)Nc1ccc2c(c1)OCO2`, the z-score was -1.2 (inactive).

Turning to `COC(=O)[C@@]1(Cc2ccc(F)cc2)[C@H]2c3cc(C(=O)N4CCCC4)n(CCN4CNCC4=O)c3C[C@H]2CN1C(=O)c1ccccc1`, the z-score is 1.64 (inactive).

Consider `CN(C)CCCNC(=O)[C@@H]1c2ccccc2C(=O)N(Cc2ccccc2Cl)[C@H]1c1ccc(CO)cc1`, for which the z-score was -0.738 (inactive).
